Source: PubChem BioAssay
Sampled rows, rich in hits. Any-hit rate of the full collection: about 6.8%.
MCF10A rereplic: induces DNA re-replication in MCF 10a normal breast cells | AID 624296 | actives 2.9% (n = 350,000) | MCF 10A DNA re-replication, Hoechst nuclear intensity, 48 h | Potency, µM (doses to about 46.1 µM), without a hit: at the top dose activity, positive = re-replication, most hits filed as activators; note: % of control where 0% means no effect; nearly all actives have a fitted effect of over 50% in size
PINK1 expr mod: PINK1 expression modulation; PINK1 immunofluorescence, high-content cytometry, 24 h; Potency, µM (highest dose often 76.6 µM), inactives show at the highest dose activation (PINK1 increase), hits mostly activators; actives 0.2% (n = 410,000); active = well fitted activation curve with a large enough effect; inconclusive = small, poorly fitted or top-dose-only effect; cell line not stated here; note: % of control where 0% means no effect; nearly all actives have a fitted effect of over 65% in size
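Decision-based qHTS: stable cells, 24 h exposure to five compound concentrations, CCCP as control. Fixed cells stained for PINK1 plus nuclear, mitochondrial and cell markers, cytometer read.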
TSG101-PTAP inh: blocks PTAP/TSG101 interaction to inhibit HIV-1 budding; Q99816; Fluorescence polarization, FITC-PTAP peptide / Tsg101 binding; Potency, µM (top dose mostly 115 µM), for inactives: at the highest dose activity change, negative = inhibition, usual class: inhibitors; 340,000 tested, under 10 active; AID 493005; active = well fitted inhibition curve with a large enough effect in the main read-out, with a control signal flat, not every such curve was filed as active; inconclusive = small, poorly fitted or top-dose-only effect, or effect the other way, or a change in a side signal; inactive = no such curve, though single readings can be large or run the other way; note: % of control where 0% means no effect
Target sequence (Q99816 whole entry, looked up): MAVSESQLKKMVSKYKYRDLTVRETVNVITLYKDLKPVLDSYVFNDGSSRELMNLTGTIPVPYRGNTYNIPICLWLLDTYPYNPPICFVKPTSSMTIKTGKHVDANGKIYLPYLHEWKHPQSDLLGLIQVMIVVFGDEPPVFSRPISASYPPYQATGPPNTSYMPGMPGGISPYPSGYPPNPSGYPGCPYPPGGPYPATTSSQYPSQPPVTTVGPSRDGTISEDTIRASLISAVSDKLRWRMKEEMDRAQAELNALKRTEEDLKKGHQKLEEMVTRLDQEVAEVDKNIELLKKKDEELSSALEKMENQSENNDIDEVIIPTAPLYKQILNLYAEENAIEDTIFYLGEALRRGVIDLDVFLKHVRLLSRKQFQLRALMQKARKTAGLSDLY
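Compounds were pin-transferred onto Tsg101 binding domain (10 uM final) in HEPES pH 7.5 buffer, then FITC-PTAP peptide was added at 50 nM final. After 20 min at RT, polarization reported peptide displacement across a qHTS concentration series.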
SW480 rereplic: inducers of DNA re-replication in SW480 colon cancer cells. SW480 DNA re-replication, Hoechst DNA content imaging, 48 h. Potency, µM (doses to about 46.1 µM), for the others: at the highest dose re-replication activation, usual class: activators. actives 1.8% (n = 340,000). AID 624297; note: % of control where 0% means no effect; nearly all actives have a fitted effect of over 55% in size
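First, 250 cells per well were seeded. Next, compound or vehicle (23 nL) was pinned in, plates sat 48 hr at 37 C. Finally Hoechst was added for 40 min before fluorescence scanning.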
KB-V1 cytotox: KB-V1 MDR subline cytotoxicity; KB-V1 MDR cells viability, CellTiter-Glo, 72 h; Potency, µM (series often up to 46.1 µM), usual class: cytotoxic; actives 3.4% (n = 400,000); note: % is set by controls: 0 for no effect and ±100 for the full control effect; nearly all actives have a fitted effect of over 60% in size
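Readout: CellTiter-Glo luminescence, 10 min after addition. Cells: KB-V1 MDR subline, 72 h at 37 degrees C with compound. Analysis: corrected, normalized data fitted to concentration-effect curves.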
KB-3-1 cytotox: KB-3-1 parental cell cytotoxicity; KB-3-1 viability, CellTiter-Glo ATP luminescence, 72 h; Potency, µM (series often up to 46.1 µM), most hits filed as cytotoxic; actives 1.4% (n = 400,000); note: % is set by controls: 0 for no effect and ±100 for the full control effect; nearly all actives have a fitted effect of over 60% in size
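Here the drug-naive KB-3-1 line serves as comparator for MDR sub-line selectivity; cells received compound titrations, 72 h at 37 °C, then CellTiter-Glo readout.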
The depositor's hits bear a star; i = inactive; ? = inconclusive; / = no result given; [ ] = dose if it differs, or a comment. Unless noted, calls come from the whole dose curve; as a rule, active = well fitted curve in the direction sought with a large enough effect; inconclusive = small, poorly fitted or top-dose-only effect, or another doubt; inactive = no such curve, though single readings can be large; an effect the other way counts as inactive or inconclusive. Potency is the fitted concentration of half-maximal effect.

SMILES | MCF10A rereplic | PINK1 expr mod | TSG101-PTAP inh | SW480 rereplic | KB-V1 cytotox | KB-3-1 cytotox
O=C1/C(=C\c2cccs2)CCC/C1=C/c1cccs1 | 4% | / | / | 11% | / | /
CC(=O)c1ccc2c(c1)N(C)c1ccccc1S2 | ? | 2% | -1% | 1% | 23µM* | ?
O=C1N=C2N(CCN3CCCCC3)c3ccccc3N2/C1=C\c1ccc([N+](=O)[O-])s1 | 18µM* | 5% | -6% | ? | i | i
COc1ccc(CN(C(=O)CSc2nnc(-c3c[nH]c4ccccc34)o2)c2ccc(F)cc2)cc1OC | 4.1µM* | -1% | -6% | 7% | 15µM* | ?
CCN(CC)C(=S)SSC(=S)N(CC)CC | 15µM* | 1% | 2% | ? | i | i
COc1ccc2c(c1)[nH]c1c(=O)n(Cc3ccco3)cnc12 | 0% | 11% | -3% | -8% | 15µM* | ?
O=C1/C(=N\S(=O)(=O)c2cccs2)C([n+]2ccccc2)=C([O-])c2ccccc21 | 17% | -1% | ? | 12µM* | i | 6.5µM*
COc1ccc(-c2ccc3ncnc(NCc4nc(C)cs4)c3c2)cc1OC | / | / | / | / | ? | i
O=C(CN1CCN(Cc2cccc(C(F)(F)F)c2)CC1)NCC(=O)Nc1ccc(F)c(F)c1F | 6% | 5% | -1% | 0% | 23µM* | i
N=c1c(C(=O)NCc2ccco2)cc2c(=O)n3ccccc3nc2n1Cc1ccc(Cl)cc1 | 2.3µM* | -3% | 0% | 9.2µM* | ? | ?
O=C(C[n+]1ccncc1)c1ccc(Br)cc1 | / | / | / | / | i | i
O=C(COc1cccc2cccnc12)N/N=C/c1ccccc1O | -17% | 18% | -2% | -22% | 12µM* | ?
C=CCn1c(=O)c(C(=O)NCCc2ccccc2)c(O)c2ccccc21 | 7% | / | -5% | -7% | 21µM* | i
CC1Cn2c(C(=O)NCCc3ccc(Cl)cc3)cc3cccc(c32)S1 (stereo not drawn) | / | 9% | / | / | i | i
C=CCN(CC=C)S(=O)(=O)c1ccc(NC(=S)NC(=O)c2ccc(-c3ccccc3)cc2)cc1 | 12% | -2% | 0% | 6% | ? | ?
CN(Cc1ccc(OC(F)F)cc1)C(=O)c1cccc(S(=O)(=O)N2CCN(c3ccccc3)CC2)c1 | -1% | 2% | -2% | -5% | i | 7.3µM*
CCOC(=O)N1CCC(N2CCN(S(=O)(=O)c3ccc4ccccc4c3)CC2)CC1 | 0% | -5%[38.3 µM] | / | 8% | 2.6µM* | i
COc1ccc(N2CC(NC(=O)C(c3ccccc3)c3ccccc3)CC2=O)cc1OC (stereo not drawn) | / | 1% | / | / | i | i
CN(C)c1c(Cl)cc(/C=C/c2ccnc3ccccc23)cc1Br | / | / | / | / | 16µM* | 18µM*
CCOC(=O)c1ccccc1NC(=O)CN1C(=O)CC(c2ccccc2)Sc2ccccc21 (stereo not drawn) | / | 2% | / | / | 12µM* | ?
COc1ccc(N2CCN(CCCNC(=O)C3(S(=O)(=O)c4ccc(Cl)cc4)CC3)CC2)cc1 | 8% | -1% | -1% | -3% | 9.2µM* | i
CN1N/C(=C\c2ccccc2)N=C2C(=O)N(C)C(=O)N=C21 | / | 1% | / | / | i | i
COc1cccc(NC(=O)CSc2nc3ccccc3c(=O)n2CCCC(=O)N2CCCC2)c1 | ? | 4% | -5% | 7% | 2.6µM* | i
CC(=O)Nc1ccc(NC(=O)C2CCN(S(=O)(=O)c3cccc4nonc34)CC2)cc1 | -9% | / | -13% | -16% | i | i
CN(C(=O)CSc1nc2ccc(NC(=O)c3ccccc3)cc2s1)c1ccccc1 | / | -1% | / | / | ? | ?
SMILES | MCF10A rereplic | PINK1 expr mod | TSG101-PTAP inh | SW480 rereplic | KB-V1 cytotox | KB-3-1 cytotox
CC[C@@H]1CCC[C@@H](O)[C@@H](C)C(=O)O[C@H](C)[C@@H](C)C/C=C(C)/C(OC)=C\C(=O)N(C)C([C@@H](C)CC)C(=O)N(C)[C@@H](C(C)C)C(=O)N(C)[C@@H](COC)C(=O)N2CCC[C@H]2C(=O)N(C)[C@@H](C(C)C)C(=O)N2CCC[C@H]2C(=O)O1 (stereo partly drawn) | / | ? | / | / | 1.8µM* | ?
Oc1cc(-c2ccc(N3CCCCC3)nc2)cc2cccnc12 | ? | 13µM* | -6% | 0.82µM* | ? | 5.2µM*
Cc1ccc(Sc2c(C)nn(-c3ccccc3)c2OC(=O)C(C)(C)C)cc1 | / | 2% | / | / | i | i
Cc1c(C(=O)N2CCCC(C)C2)sc2ncnc(NCCN3CCCCC3)c12 (stereo not drawn) | / | 1% | / | / | / | /
O=C(NCc1ccccc1)Nc1nnc(-c2ccncc2)s1 | / | / | / | / | i | i
Cc1ccc(-n2c(SCc3ccc([N+](=O)[O-])cc3)nc3ccccc3c2=O)cc1 | ? | 7%[38.3 µM] | -1% | -2% | i | i
Cc1cccc(NC(=O)CSCC(=O)Nc2ccccc2N2CCCC2)c1 | 2% | 1% | -10% | 1% | ? | i
Cc1ccccc1C1c2[nH]c3ccccc3c2C[C@H]2C(=O)N(c3ccccc3C(=O)NCCCN3CCOCC3)C(=O)N12 (stereo partly drawn) | 12µM* | 0% | -8% | ? | i | i
CCCNC(=O)c1ccccc1NS(=O)(=O)c1ccc(OC)c(OC)c1 | 14% | 1% | -12% | 2% | ? | i
O=C(NCCc1ccc(F)cc1)c1cc([N+](=O)[O-])ccc1N1CCOCC1 | -4% | 1% | -1% | -9% | ? | i
Cc1cc(C)c2cccc(NC(=S)NC(=O)c3ccccc3)c2n1 | 19% | 18%[38.3 µM] | 0% | 4.1µM* | ? | i
CN(C(=O)CSc1ncnc2sccc12)C1CCS(=O)(=O)C1 (stereo not drawn) | -2% | 0% | -1% | ? | ? | i
O=S1(=O)C=C(SCc2ccccc2)Nc2ccccc21 | -14% | -2% | -4% | -1% | 18µM* | ?
COc1cc(Nc2ncc3c(n2)CCN(Cc2cc(F)cc(F)c2)C3)cc(OC)c1 | / | 2% | / | / | 8.2µM* | ?
CC(C)OCCCn1c(=O)c2ccccc2n2c(-c3cc(Cl)ccc3O)nnc12 | / | 2% | / | / | i | i
COCCCN1C(=O)c2[nH]nc(-c3ccccc3O)c2C1c1ccc(OC)cc1 (stereo not drawn) | / | 2% | / | / | / | /
Cc1cc(C(F)(F)F)n2nc(-c3sccc3-n3cccc3)cc2n1 | 4% | 9% | -3% | -7% | i | i
COc1ccccc1C(=O)Oc1c(Sc2ccccc2)c(C)nn1C(C)(C)C | / | 2% | / | / | i | i
O=C(c1ccco1)N(Cc1cc2cc3c(cc2nc1N1CCOCC1)CCC3)CC1CCCO1 (stereo not drawn) | / | 0% | / | / | / | /
CC1CCCN(C(=O)Cn2c(-c3nonc3N)nc3ccccc32)C1 (stereo not drawn) | 15% | 24%[38.3 µM] | -7% | -3% | 7.3µM* | i
COc1ccc(/C=C/c2c(-c3cccc(C)c3)oc3ccc(N4CCOCC4)cc23)cc1 | 9.2µM* | 2% | 2% | 6% | i | i
CCOC(=O)C1=C(C)NC(C)=C(C(=O)OCC)C1c1cc2ccc(C)cc2[nH]c1=O | ? | 8% | -3% | ? | i | 6.5µM*
